Screening results deposited in PubChem BioAssay by National Center for Advancing Translational Sciences (NCATS).
JMJD2E inh = qHTS Assay for Inhibitors of Human Jumonji Domain Containing 2E (JMJD2E); Lysine-specific demethylase 4E (Homo sapiens), B2RXH2; Potency, µM (highest dose often 57.1 µM), for the others: top-dose activity change, negative = inhibition, hits mostly inhibitors; hit rate 1.6% among 230,000; JMJD2E catalytic domain, FDH-coupled NADH fluorescence (FDH is formaldehyde dehydrogenase);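 also: potency is read from the fitted curve at half-maximal effect; 0% = wells with enzyme and -100% = buffer wells without enzyme; nearly all actives have a fitted effect of over 50% in size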
Target sequence (B2RXH2 1-337 limits assumed): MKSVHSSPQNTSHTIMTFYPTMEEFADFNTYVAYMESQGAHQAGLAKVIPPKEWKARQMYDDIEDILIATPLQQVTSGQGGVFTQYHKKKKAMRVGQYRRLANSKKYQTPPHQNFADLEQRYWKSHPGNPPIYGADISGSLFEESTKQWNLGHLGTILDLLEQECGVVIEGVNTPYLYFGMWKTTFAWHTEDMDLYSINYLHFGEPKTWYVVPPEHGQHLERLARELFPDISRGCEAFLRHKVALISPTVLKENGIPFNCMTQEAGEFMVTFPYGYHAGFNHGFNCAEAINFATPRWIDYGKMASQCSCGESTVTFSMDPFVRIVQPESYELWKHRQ
ALDH1A1 block = qHTS Assay for Inhibitors of Aldehyde Dehydrogenase 1 (ALDH1A1); Potency, µM (top dose mostly 75.3 µM), for inactives: top-dose activity, negative = inhibition, most hits filed as inhibitors; hit rate 7.3% among 220,000; Purified ALDH1A1, NADH fluorescence, propionaldehyde substrate;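 also: potency is read from the fitted curve at half-maximal effect; plate controls were no enzyme wells and a reference inhibitor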
HPGD block = qHTS Assay for Inhibitors of HPGD (15-Hydroxyprostaglandin Dehydrogenase). hit rate 4.3% among 150,000. Potency, µM, inactives show top-dose activity change, negative = inhibition, hits mostly inhibitors. 15-hydroxyprostaglandin dehydrogenase [NAD(+)] (Homo sapiens), P15428. purified HPGD, NADH fluorescence kinetic, PGE2 substrate; also: potency is read from the fitted curve at half-maximal effect
Target sequence (P15428 whole entry, looked up): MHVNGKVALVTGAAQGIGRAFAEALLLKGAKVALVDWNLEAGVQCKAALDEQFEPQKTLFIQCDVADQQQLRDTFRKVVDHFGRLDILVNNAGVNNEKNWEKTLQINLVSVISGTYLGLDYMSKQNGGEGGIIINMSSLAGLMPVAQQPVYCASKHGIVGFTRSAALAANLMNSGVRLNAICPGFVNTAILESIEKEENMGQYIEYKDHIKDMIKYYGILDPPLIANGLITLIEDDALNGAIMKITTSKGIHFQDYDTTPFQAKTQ
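NADH formation kinetics: reaction with 30 uM PGE2 and 1 mM NAD+ (final), 20 nM enzyme, Tris-HCl pH 8 with Tween 20, after 15 min compound preincubation at room temperature. Fluorescence change, last versus first of five reads.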
PNC assembly inh = High Content Assay for Compounds that inhibit the Assembly of the Perinucleolar Compartment; hit rate 3.1% among 140,000; PC3M PTB-GFP, PNC prevalence imaging, 16 h; hits give low values; AID 2417, 2010; activity change (PNC), negative = inhibition, % at 10 µM;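 active = readout at or below -70, meaning at least 70% loss of cells showing the perinucleolar compartment, a nuclear body marking cancer cells; inconclusive = readout between -30 and a set limit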;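 also: plate controls were DMSO wells for no effect and camptothecin positive control wells for full effect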
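Read-out is percentage of cells bearing a perinucleolar compartment, from automated 20x imaging of fixed, Hoechst-stained PC3M PTB-GFP cells. Cells were seeded 4 h, then exposed 16 h to compound (23 nl of library stock) in duplicate plates.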
* marks the source's active call; other numbers are inactive results; ? = inconclusive; . = no result shown; [ ] = dose if it differs, or a comment. Rows were chosen to be rich in hits. Some 11% of all compounds tested hit in one or more screens of this group. Unless noted, calls follow the shape of the dose curve; as a rule, active = well fitted inhibition curve with a large enough effect (not every such curve was filed as active); inconclusive = small, poorly fitted or top-dose-only effect, or another doubt; inactive = no such curve, though single readings can be large or run the other way. Unless noted, % is scaled to controls: 0 for no effect and ±100 for the full control effect.

SMILES	JMJD2E inh	ALDH1A1 block	HPGD block	PNC assembly inh
COc1ccc(S(=O)(=O)NCCc2c(C)nn(C)c2Oc2ccccc2)cc1	5.5%	0.631µM*	4.2%	-27.5
Cc1ccc(CSc2nc3c(c(=O)[nH]2)CCC3)cc1	3.6%	9.1%	10µM*	2.5
O=C(CSc1nnc(SCc2ccccc2)s1)N/N=C/C=C\c1ccco1	?	17.8µM*	15.8µM*	-12.4
O=[N+]([O-])c1c(NCCCO)cc(Sc2nc3ccccc3s2)c2nonc12	-2.2%	15.8µM*	2.82µM*	46.9
Cc1ccc(OCC(=O)c2cc(C)n(Cc3cccs3)c2C)c([N+](=O)[O-])n1	1.2%	?	.	.
COc1ccc(NC(=S)NC(=O)c2ccccc2Cl)cc1	0.8%	12.6µM*	.	.
NS(=O)(=O)c1ccc(NC(=S)NCc2cccs2)cc1	-18.5%	?	.	.
CCCCC(=O)NC(=S)NNS(=O)(=O)c1ccccc1	-16.8%	8.91µM*	20µM*	-27.4
O=C(Nc1nnc(-c2ccccc2F)s1)C1CCCO1 (centres undefined)	-6.1%	20µM*	-20.1%	52.0
CN(C)c1ccc(C(CNS(=O)(=O)c2ccc(F)cc2)c2c[nH]c3ccccc23)cc1 (centres undefined)	-6.1%	?	-6.4%	?
NC(=O)CC(NC(=O)c1ccccc1)c1ccc(NCCc2ccc(Cl)cc2)c([N+](=O)[O-])c1 (centres undefined)	2.5%	.	.	.
CC(C)Oc1ccc(/C(O)=C2/C(=O)C(=O)N(CCN3CCOCC3)C2c2ccccc2)cc1 (centres undefined)	-28.0%	22.4µM*	-16.1%	-17.4
CC1CCc2c(C(=O)NCC3CCCO3)csc2C1 (centres undefined)	-1.0%	?	7.94µM*	-10.8
Cc1ccc(C2C(C(=O)c3ccco3)=C(O)C(=O)N2c2ncccn2)cc1 (centres undefined)	-5.5%	6.9%	.	.
Cc1nn(-c2ccccc2)c2ncc(C(=O)c3cc(Cl)ccc3O)cc12	-4.2%	-3.6%	15.8µM*	-27.6
O=C(NCc1ccco1)c1ccc(S(=O)(=O)N2CCCc3ccccc32)cc1	8.2%	14.1µM*	-26.5%	-19.7
O=S(=O)(Nc1cc2nc3ccccc3nc2n1Cc1ccccc1)c1ccc(Cl)cc1	?	?	-18.4%	-26.2
CCNc1ccccc(C(=O)/C=C/c2ccc3c(c2)OCO3)c1=O	20µM*	10µM*	17.8µM*	-28.1
CN1C[C@H](c2ccccc2)C(O)([C@]2(c3ccccc3)CN(C)C[C@@H](c3ccccc3)C2=O)[C@H](c2ccccc2)C1 (some centres undefined)	.	-8.1%[13.5 µM]	-1.6%	.
C[C@@H](C(=O)N[C@@H](CO)Cc1ccccc1)[C@H]1C[C@]1(C)[C@H](NC(=O)OCc1ccccc1)c1ccccc1	-3.6%	7.08µM*	-7.0%	.
CCOC(=O)c1c(NC(=S)NCc2ccccc2)sc2c1CCN(C(=O)OCC)C2	-1.4%	.	.	.
Cc1ccccc1-n1nc(C)c(N=O)c1N	7.6%	5.7%	.	.
CCCCNC(=O)/C=C1\Sc2ccccc2NC1=O	?	13.8%	17.8µM*	34.8
N#CCSc1nc2[nH]ncc2c(=O)n1-c1ccccc1Br	6.2%	?	?	21.5
CCC(=O)Nc1ccc(C(=O)CSc2nnc(-c3ccccc3F)n2CCc2ccccc2)cc1	7.4%	22.4µM*	-6.1%	16.5
SMILES	JMJD2E inh	ALDH1A1 block	HPGD block	PNC assembly inh
CCN[C@@H]1C[C@H](C)S(=O)(=O)c2sc(S(N)(=O)=O)cc21	2.6%[25.5 µM]	13.3%[20.9 µM]	-2.7%	.
COc1ccc(NC(=O)c2ccco2)cc1S(=O)(=O)N1CCOCC1	10.8%	2.3%	.	.
Cc1noc(NS(=O)(=O)c2ccc(N/C=C/C(=O)c3ccc(F)cc3)cc2)c1C	-24.1%	12.1%	.	.
COCC(=O)N1CCC2(CCN(Cc3nccs3)CC2)CC1	.	8.5%	-6.6%	.
O=C1c2ccccc2C(Nc2ccc3c(c2)OCO3)N1Cc1ccc2c(c1)OCO2 (centres undefined)	8.7%	?	?	20.3
FC(F)(F)c1ccc(Cl)c(N/N=C/c2ccc(N3CCOCC3)s2)c1	?	4.47µM*	?	-2.6
O=C(Cn1cc(C(=O)c2cccs2)c2ccccc21)NCc1ccc2c(c1)OCO2	?	14.1µM*	-5.2%	-9.5
CC(C)C1S/C(=N/N=C/c2cccs2)NC1=O (centres undefined)	8.0%	?	25.1µM*	?
CCC(=O)Nc1nnc(CCc2ccccc2)s1	-2.8%	?	-25.5%	46.1
COC(=O)Nc1ccc(S(=O)(=O)N2CCCC(C(=O)NC3CCS(=O)(=O)C3)C2)cc1 (centres undefined)	5.5%	-4.9%	2.8%	?
C=CCn1c(COC)nnc1SCC(=O)c1ccc(F)cc1	?	11.2µM*	-23.2%	?
COC(=O)c1sccc1NC(=O)c1ccc(OC)cc1OC	3.1%	?	?	31.6
NC(=O)c1nsc(C(=O)N(CCc2ccccc2)C(C(=O)NC2CCCC2)c2ccco2)c1N (centres undefined)	?	?	-20.9%	15.3
Oc1c(I)cc(I)c2cccnc12	14.1µM*	0.6%	?	?
CCc1nc(-c2ccc(C)nc2OC)no1	-13.6%	-1.2%	-1.0%	-7.1
O=C(Nc1ccccc1)C1=C[C@H](C2CCCCC2)C[C@H](OCc2ccc(CO)cc2)O1	2.1%	0.5%	.	.
CCC(=O)N1CCc2cc(S(=O)(=O)N3CCc4ccccc4C3)ccc21	?	?	?	-17.4
O=C1c2ccccc2C(=O)N1CSc1nnc2c3ccccc3n(CCc3ccccc3)c2n1	7.1%	17.8µM*	-11.4%	-20.4
Cc1ccc(S(=O)(=O)N2CCCN(S(=O)(=O)c3ccc(C)cc3)CC2)cc1	3.8%	?	-10.2%	-19.5
Cc1c(C)n(CC(O)CN2CCOCC2)c2ccccc12 (centres undefined)	?	?	-23.0%	19.4
C=C(C)CSc1[nH]c(=O)cc(C)c1C#N	2.9%	-16.9%	.	.
CCOc1ccc(NC(=O)Cn2nnc(-c3ccccc3NC(=O)CC)n2)cc1	-0.6%	-3.8%	-13.1%	-84.2*
COc1ccc(-c2ccnc(SCC(=O)Nc3ccccn3)n2)cc1	?	?	?	38.6
O=C(CSCC(=O)NCc1ccco1)NCc1ccco1	10.3%	?	-5.9%	-19.3
CNC(=O)C1=C(C)n2c(nc3ccccc32)NC1c1ccc(OC)cc1 (centres undefined)	-7.4%	-2.3%	-4.0%	-113.8*
CCOC(=O)c1c(C)[nH]c(C2=NNC(=NC3CC3)SC2)c1C	-3.5%	17.8µM*	.	.
COc1ccc(-n2c(=O)c(-c3cn(C)c4ccccc34)nc3cncnc32)cc1	.	?	-22.5%	.
CCN1CCc2c(OCC(=O)Nc3ccc4c(c3)OCCO4)cccc2C1=O	11.7%	0.0%	.	.
O=S(=O)(NCC(O)COCc1ccco1)c1cccs1 (centres undefined)	1.2%	7.94µM*	-8.1%	?
